Compound activity (PubChem BioAssay)
An excerpt weighted towards active compounds, which were near 11% of everything screened.
IMPase Li cell: cell-permeable IMPase inhibitors with lithium potentiation. CHO-M1 cells, IP1 TR-FRET (IP-One), carbachol + lithium. hit rate 0.35% among 210,000. Potency, µM (highest dose often 59.4 µM), for the others: at the highest dose activity, negative = IMPase inhibition, most hits filed as inhibitors. AID 1457; active = well fitted curve in the direction sought with a large enough effect; inconclusive = small, poorly fitted or top-dose-only effect, or another doubt; inactive = no such curve, though single readings can be large; an effect the other way counts as inactive or inconclusive;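 also: IP1 builds up when IMPase is blocked and the TR-FRET signal falls; potency is read from the fitted curve at half-maximal effect; plate controls were basal vehicle for no effect and high inhibitor control for full effect; nearly all actives have a fitted effect of over 50% in size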
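CHO-M1, 2000 cells/well, 16–30 h culture; cpd + low Li+, 30 min 37C; lysis with d2-IP1/Eu-anti-IP1 Ab, 10 min RT; TR-FRET 665/620 ratio and 620 channel; AC50 via Hill.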
PNC inhibitor: perinucleolar compartment assembly inhibition; PC3M PTB-GFP, PNC prevalence imaging, 16 h; stronger effect = lower value; activity change (PNC), negative = inhibition, % at 10 µM; hit rate 3.1% among 140,000; AID 2417;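 active = readout at or below -70, meaning at least 70% loss of cells showing the perinucleolar compartment, a nuclear body marking cancer cells; inconclusive = readout between -30 and a set limit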;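 also: plate controls were DMSO wells for no effect and camptothecin positive control wells for full effect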
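Compounds are pinned in duplicate onto adhered PC3M cells stably expressing GFP-tagged PTB and incubated 16 h at 37 C. Cells are then fixed, nuclei stained with Hoechst, and PNC-positive cells counted.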
HPGD block: blocks human HPGD enzyme activity. purified HPGD, NADH fluorescence kinetic, PGE2 substrate. Potency, µM, for the others: at the top dose activity change, negative = inhibition, actives largely listed as inhibitors. hit rate 4.3% among 150,000. AID 894; also: potency is read from the fitted curve at half-maximal effect
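NADH formation kinetics: reaction with 30 uM PGE2 and 1 mM NAD+ (final), 20 nM enzyme, Tris-HCl pH 8 with Tween 20, after 15 min compound preincubation at room temperature. Fluorescence change, last versus first of five reads.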
ALDH1A1 inh: blocks purified human ALDH1A1 activity | hit rate 7.3% among 220,000 | Potency, µM (titrated, usually from 75.3 µM), for inactives: at the top dose activity, negative = inhibition, hits mostly inhibitors | Purified ALDH1A1, NADH fluorescence, propionaldehyde substrate;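 also: potency is read from the fitted curve at half-maximal effect; plate controls were no enzyme wells and a reference inhibitor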
Target sequence (P00352 whole entry, looked up): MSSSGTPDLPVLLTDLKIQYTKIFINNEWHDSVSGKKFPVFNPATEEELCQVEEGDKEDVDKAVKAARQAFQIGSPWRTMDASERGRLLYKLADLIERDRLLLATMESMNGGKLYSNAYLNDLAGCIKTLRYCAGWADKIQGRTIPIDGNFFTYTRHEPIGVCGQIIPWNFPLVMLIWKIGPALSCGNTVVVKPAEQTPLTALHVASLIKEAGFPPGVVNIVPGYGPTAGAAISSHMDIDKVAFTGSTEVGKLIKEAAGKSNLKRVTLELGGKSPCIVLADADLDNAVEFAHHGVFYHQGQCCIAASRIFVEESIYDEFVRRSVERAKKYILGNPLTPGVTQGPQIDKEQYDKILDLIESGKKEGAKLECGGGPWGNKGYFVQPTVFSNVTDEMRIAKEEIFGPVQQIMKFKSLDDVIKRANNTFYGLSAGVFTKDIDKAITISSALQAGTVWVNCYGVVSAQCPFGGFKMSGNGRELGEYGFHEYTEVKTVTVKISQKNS
IMPase cell inh: membrane-permeable compound that blocks inositol monophosphatase | P97697 | CHO-M1 cells, IP1 accumulation, HTRF TR-FRET ratio | inhibition (IP1 accumulation), % at 46.1 µM | 120,000 tested, under 10 active | AID 901; active = well fitted curve in the direction sought with a large enough effect in the signal ratio, not every such curve was filed as active; inconclusive = small, poorly fitted or top-dose-only effect, or a change in a side signal; inactive = no such curve, though single readings can be large or run the other way; the % refers to the signal ratio;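 also: cells stimulated with carbachol in lithium chloride buffer; plate controls were DMSO basal wells for no effect and reference inhibitor wells for full effect; higher means more IMPase inhibition seen as more IP1 and lower FRET ratio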
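Carbachol-driven Gq signalling in CHO-M1 cells (2000/well) generates IP1. Compounds that block IMPase raise IP1 and so reduce the FRET signal from Eu-anti-IP1 and d2-IP1 after a 10 min room-temperature lysis.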
12-hLO inh: 12-hLO (ALOX12) enzyme inhibition | AID 1452 | Potency, µM (top dose mostly 57.1 µM), without a hit: at the highest dose activity change, negative = inhibition, hits mostly inhibitors | P18054 | hit rate 0.12% among 150,000 | purified 12-hLO, xylenol orange hydroperoxide absorbance; active = well fitted curve in the direction sought with a large enough effect; inconclusive = small, poorly fitted or top-dose-only effect, or another doubt; inactive = no such curve, though single readings can be large; an effect the other way counts as inactive or inconclusive; also: potency is read from the fitted curve at half-maximal effect; nearly all actives have a fitted effect of over 55% in size
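150 nM 12hLO, 25 mM Hepes pH 7.0 + 0.01% Triton X-100; cpd preinc 15 min RT; 40 uM arachidonic acid, 30 min RT; Fe-XO 30 min; A573/A405 ratio as read-out.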
* marks the source's active call; other numbers are inactive results; ? = inconclusive; / = no result shown; [ ] = dose if it differs, or a comment. Unless noted, calls follow the shape of the dose curve; as a rule, active = well fitted inhibition curve with a large enough effect (not every such curve was filed as active); inconclusive = small, poorly fitted or top-dose-only effect, or another doubt; inactive = no such curve, though single readings can be large or run the other way. Unless noted, % is scaled to controls: 0 for no effect and ±100 for the full control effect.

SMILES | IMPase Li cell | PNC inhibitor | HPGD block | ALDH1A1 inh | IMPase cell inh | 12-hLO inh
COc1ccc(NC2C[C@H]3CCCC(=O)N4CC[C@@H](C2)[C@@H]34)cc1 (stereo partly specified) | 9.4% | / | -0.1% | 4.0% | / | 0.1%[0.00818 µM]
COCCCn1c(C)c(C(C)=O)cc(NC(=O)c2ccccc2)c1=O | -7.7% | / | / | 2µM* | / | /
O=C(Nc1ccc(N2CCN(c3ccc(O)cc3)CC2)cc1)Oc1ccccc1 | 32.4%[38.3 µM] | 17.3 | -1.9% | 11.2µM* | 15.6 | -15.6%
O=S(=O)(Nc1ccc2c3c(cccc13)CC2)c1ccc(F)cc1 | 12.6%[38.3 µM] | -15.6 | -15.3% | 12.6µM* | 3.4 | -1.2%
COc1ccc(N2CCN(Cc3nc4c(c(=O)[nH]c(=O)n4C)n3CC(C)=O)CC2)cc1 | 4.6% | -90.2* | -16.2% | -1.9% | -0.7 | 6.9%
Cc1c(-n2c(SCC(=O)O)nnc2-c2ccccc2Cl)c(=O)n(-c2ccccc2)n1C | -12.9%[38.3 µM] | -97.1* | -4.2% | 5.9% | 0.1 | 3.1%
N#CCCN(Cc1cccnc1)C(=S)NCc1ccco1 | 12.2% | / | / | 17.8µM* | / | /
COc1ccc(CSc2n[nH]c(C)n2)cc1[N+](=O)[O-] | 4.0% | -16.2 | -27.3% | 10µM* | / | -7.0%
O=C(C(=S)N1CCOCC1)c1c[nH]c2ccccc12 | -1.4% | / | / | 3.16µM* | / | /
O=C(Nc1ccccc1)N1CCCC2(CCN(C(=O)c3ccco3)CC2)C1 | 17.4% | / | 0.6% | 20µM* | / | 1.3%
O=C(/C=C\c1ccc(O)cc1)c1ccc(O)cc1O | / | / | / | / | -5.1 | -9.8%
CCOC(=O)C1=NOC(C(=O)NN(C)c2ncc(C(F)(F)F)cc2Cl)C1 (stereo unspecified) | 4.1% | / | / | -6.3% | / | /
CC1Cc2ccccc2N1C(=O)COc1nc2ccccc2nc1N1CCOCC1 (stereo unspecified) | 25.1µM* | 41.5 | -9.1% | ? | ? | -3.3%
O=c1cc(CSc2nnc(COc3ccccc3)n2-c2ccccc2)c2ccccc2[nH]1 | 14.3% | 38.4 | -10.4% | 2.6% | / | 0.7%
C/C=C/OC(=O)NC(c1ccccc1)[C@]1(C(C)=O)CCOC1=O (stereo partly specified) | / | / | / | -16.6%[13.5 µM] | / | /
Cc1csc(NC(=O)c2cc3c(C)nn(Cc4ccccc4Cl)c3s2)n1 | 3.5% | -10.7 | ? | ? | / | -6.2%
CCCCCCCCCCCCCCCC(=O)OCC(O)C1OC(=O)C(O)=C1O (stereo unspecified) | 0.4% | / | -14.3% | -9.1% | / | -1.1%[0.00818 µM]
CCCN(CCC)S(=O)(=O)c1cccc(C(=O)Nc2ccc3c(c2)OCO3)c1 | 8.7%[38.3 µM] | 28.5 | -16.3% | 3.16µM* | 15.9 | -6.8%
COc1ccccc1C(=O)Nc1ncc2c(n1)CC(c1ccco1)CC2=O (stereo unspecified) | 6.3%[38.3 µM] | -2.9 | -6.1% | 8.91µM* | -1.9 | -9.1%
N#C/C(=C\c1ccc(-c2cccc(Cl)c2)o1)C(=O)Nc1cccc(C(F)(F)F)c1 | / | / | / | / | 0.7 | /
CN1/C(=C/C(=S)NC(=O)C2(C)CC2(Cl)Cl)C(C)(C)c2ccccc21 (stereo unspecified) | 6.2% | / | / | 3.98µM* | / | /
Cc1cc(F)c(F)c(C(=O)N2C(C)CCCC2C)c1Cl (stereo unspecified) | 4.9% | / | / | 4.0% | / | /
CN(Cc1cccnc1)Cc1c(C(=O)N2CCc3ccccc3C2)nc2ccc(Cl)cn12 | 3.5% | / | / | ? | / | /
Cc1ccc(S(=O)(=O)NC2=C(N3CCN(c4ccccc4F)CC3)C(=O)c3ccccc3C2=O)cc1 | 10.1%[38.3 µM] | 4.7 | -11.1% | ? | 5.9 | 1.9%
CCOC(=O)c1c(NC(=O)OC)sc2c1CCC2 | 10.0%[38.3 µM] | 10.5 | -4.4% | -13.5% | 5.9 | 0.5%
O=C(NCCc1c[nH]c2ccccc12)C1CCC(Cn2c(=S)[nH]c3ccccc3c2=O)CC1 (stereo unspecified) | 10.8%[38.3 µM] | 24.9 | -12.8% | 8.2% | -1.3 | -29.4%
